This is an account of results in PubChem BioAssay AID1069 (NMMLSC, 2008).

Structures are written as SMILES. Active and inactive are the calls of the source.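 How the source made its calls: active means high combined rank on largest and smallest cell-count-weighted shift across three tests, rank score above 45, floors 50 and 25 (some results past the limit were not filed as active); inactive means the rest.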

This test is described as follows: activators of LNCaP cell differentiation, retest, confirmation, side scatter shift, flow cytometry (AID 1069).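 Further: LNCaP human prostate cancer cells in low-serum medium with charcoal-stripped FBS; percent of cells with raised granularity gated so DMSO controls show 10%.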 The conditions noted are these: 4 d, stronger effect = higher value.

`CCOC(=O)N1CCN(CC(=O)Nc2cc(C)nn2-c2nc3ccccc3s2)CC1`: the side scatter shift runs as follows: (at 100 µM) 19.3% (inactive); (side scatter shift, at 10 µM) 2.6%.
`CCOC(=O)C1CCN(c2nc3ccccc3nc2C(C#N)C(=O)OCCOC)CC1` (stereo unspecified): the side scatter shift is, setting by setting: (at 100 µM) 11.8% (inactive); (side scatter shift, at 10 µM) 3.1%.
As for `CCOC(=O)c1c(C)[nH]c(C(=O)COC(=O)C2CC2C)c1C` (stereo unspecified), the side scatter shift is 24.3% (active) (at 100 µM) and 44.6% (side scatter shift, at 10 µM).
